Results filed as inconclusive are left out. A call without a number means that no potency is given here. Active and inactive are the calls of the source. Calls follow the shape of the dose curve; as a rule, active = well fitted inhibition curve with a large enough effect; inconclusive = small, poorly fitted or top-dose-only effect; inactive = no such curve, though single readings can be large or run the other way.
Test system: Zika virus NS2B-NS3 protease (linked construct)
Assay: Primary screen NINDS Rhodamine qHTS for Zika virus inhibitors (AID 1347160); also: nearly all actives have a fitted effect of over 55% in size
Conditions: purified NS2B-NS3 protease, Rhodamine110 substrate fluorescence; series mostly up to 57.1 µM
In short: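 Each compound, titrated, sat 15 min with 25 nM linked protease before 1.5 microM Rhodamine110 substrate went in. Fluorescence gain over the next 15 min, in pH 8.0 Tris with Tween 20, gave Hill-fitted curves.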

SMILES	Potency
CCC(C)/C=C(C)/C=C/C1=CC2=C(Cl)C(=O)C(C)(OC(C)=O)C(=O)C2=CN1CCCC(=O)O (stereo not drawn)	inactive
NS(=O)(=O)NCCNc1nonc1C(=Nc1ccc(F)c(Br)c1)NO	inactive
C[C@@H]1O[C@@H](O[C@H]2[C@H](O[C@H]3[C@H](O[C@H]4CC[C@@]5(CO)C(CC[C@]6(C)C5CC=C5C7CC(C)(C)C[C@@H](O)[C@]7(C)CC[C@]56C)C4(C)C)O[C@H](C(=O)O)[C@@H](O)[C@@H]3O)OC[C@@H](O)[C@@H]2O)[C@H](O)[C@H](O)[C@H]1O (stereo partly drawn)	inactive
CCNC(=O)[C@@H]1CCCN1C(=O)[C@H](CCCN=C(N)N)NC(=O)[C@H](CC(C)C)NC(=O)[C@@H](C)NC(=O)[C@H](Cc1ccc(O)cc1)NC(=O)[C@H](CO)NC(=O)[C@H](Cc1c[nH]c2ccccc12)NC(=O)[C@H](Cc1cnc[nH]1)NC(=O)[C@@H]1CCC(=O)N1	inactive
C[C@]1(O)CC[C@@H]2C(C(=O)O)=CO[C@@H](O[C@@H]3O[C@H](COC(=O)c4ccc(O)cc4)[C@@H](O)[C@H](O)[C@H]3O)[C@@H]21	inactive
CC1CC(O)C2(C)C(C(=O)O)=CCCC2C1(C)CCc1ccoc1 (stereo not drawn)	inactive
CC(c1c[nH]c2ccccc12)C(O)C(=O)O (stereo not drawn)	inactive
C[C@@H]1O[C@@H](O[C@H]2[C@H](O)[C@@H](C(=O)O)O[C@@H](O[C@H]3CC[C@@]4(C)C(CC[C@]5(C)C4CC=C4C6CC(C)(C)CC[C@]6(C(=O)O)CC[C@]45C)C3(C)C)[C@@H]2O[C@@H]2O[C@H](CO)[C@@H](O)[C@H](O)[C@H]2O)[C@H](O)[C@H](O)[C@H]1O (stereo partly drawn)	inactive

Source: PubChem BioAssay (NCATS)
